# Inconclusive results are not listed. Values without a mark were called inactive. The call rests on the fitted dose curve; in most records, active means well fitted cell-killing curve with a large enough effect in the repeat runs; inconclusive means weak or mixed curves; inactive means no such curve, though single readings can be large or run the other way.
# Assay: qHTS assay to identify small molecule agonists of the peroxisome proliferator-activated receptor delta (PPARd) signaling pathway - cell viability counter screen (AID 743211); further: nearly all actives have a fitted effect of over 55% in size
# Details: PPARd-bla HEK293H viability, CellTiter-Glo luminescence, 17 h; series mostly up to 62.6 µM; activity change, negative = cytotoxicity: at the top concentration
# Procedure, shortened: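 PPARd-bla HEK293H cells (UAS-beta-lactamase reporter) were treated with compounds for 17 h at 37 C. Viability was then read in the same wells by CellTiter-Glo luminescence after 30 min at room temperature.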
# On the % scale 0 is the no-effect control and ±100 the full control effect.
row,SMILES,"activity change, negative = cytotoxicity"
1,CC1CC(O)CC(C)(C)C1 (centres undefined),-14.2%
2,Cc1ccnc2ccccc12,2.72%
3,Cc1nc2ccccc2s1,-8.4% [at 81.1 µM]
4,Nc1nccs1,0.366%
5,CC1CN(c2cc3c(cc2F)c(=O)c(C(=O)O)cn3-c2ccc(F)cc2F)CCN1 (centres undefined),-0.433% [at 5.95 µM]
6,CCCOC(=O)c1ccc(N)cc1,3.33%
7,O=Cc1c(Cl)cccc1Cl,6.1% [at 81.1 µM]
8,CCCOCCOCCO,5%
9,C/C(=N/NC(=O)c1ccncc1)C(=O)O,2.21%
10,OCCSc1ccccc1,2.95%
11,CCOC(=O)c1ccccc1OC,3.77%
12,ON(Cc1ccccc1)Cc1ccccc1,3.74%
13,Nc1ccc(Cl)cc1[N+](=O)[O-],1.75%
14,CCC1(C)CC(=O)NC1=O (centres undefined),8.81%
15,C=CC(C)(O)CCCC(C)CCCC(C)CCCC(C)C (centres undefined),1.64%
16,CCC(C)=O,5.9%
17,NC(=O)N(O)[C@@H]1C=C[C@H](Oc2cccc(Oc3ccc(F)cc3)c2)C1,1.02%
18,CC1=NN(c2ccc(C(=O)O)cc2)C(=O)C1,10.9%
19,CC(COc1ccc(C(C)(C)C)cc1)OS(=O)OCCCl (centres undefined),-2.45% [at 81.1 µM]
20,O=C(O)Cc1ccc(-c2ccccc2)cc1,2.68%
21,Cc1ccc(S)cc1,-13.8%
22,CC(=O)OCC(=O)[C@@]12OC(C)(C)O[C@@H]1C[C@H]1[C@@H]3C[C@H](F)C4=CC(=O)C=C[C@]4(C)[C@@]3(F)[C@@H](O)C[C@@]12C,2.06%
23,CCC(C(=O)OCCN(CC)CC)c1ccccc1 (centres undefined),5.36%
24,C[C@@H]1C[C@H]2[C@@H]3CCC4=CC(=O)C=C[C@]4(C)[C@@]3(F)[C@@H](O)C[C@]2(C)[C@H]1C(=O)CO,-4.01%

# Reference: PubChem BioAssay (Tox21)
